Source: the supplement of paper PMC8975748
Where a name gives a salt, the structure may show the parent alone.

Each compound was assayed on Saccharomyces cerevisiae BY4741 SeMeCo community (assay: z-score of prototroph abundance vs DMSO median; higher = larger share of this subpopulation than in DMSO controls). Conditions: 10 µM; 24 h; SM minimal medium; subpopulation (auxotrophy): Prototroph.
Outline: (§1)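 Cells of a Saccharomyces cerevisiae BY4741 community, carrying four plasmids that each restored one auxotrophy and encoded a distinct fluorescent protein, were pre-grown overnight to OD600 1.0 and diluted to 0.3. A 70 µl volume was added to 384-well plates acoustically predosed with library drugs (10 µM final) and grown 24 h in minimal SM medium. After paraformaldehyde fixation, automated confocal microscopy was used, with single-auxotroph fluorescent strains for thresholds and autofluorescence correction. The abundance of each subpopulation was scored as a z-score against the vehicle-well median.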

Compound	z-score of prototroph abundance
CN(C)CCN1C(=O)c2cccc3cc(N)cc(c23)C1=O [Amonafide]	0.47
c1ccc(-c2ccc(C(c3ccccc3)n3ccnc3)cc2)cc1 (stereo unspecified) [Bifonazole]	-0.9
CO/N=C(\C(=O)N[C@@H]1C(=O)N2C(C(=O)O)=C(Cn3ccc(=N)n3CCO)CS[C@H]12)c1csc(N)n1 [Cefoselis Sulfate]	0.34
OC(CCN1CCCCC1)(c1ccccc1)C1CCCCC1 (stereo unspecified) [Trihexyphenidyl hydrochloride]	-0.03
C[C@H](NCc1ccc(OCc2cccc(F)c2)cc1)C(N)=O [Safinamide Mesylate]	-0.78

What follows are compounds tested on Saccharomyces cerevisiae BY4741 SeMeCo community (assay: z-score of subpopulation abundance vs DMSO median, subpopulation auxotrophic for M; higher = larger share of this subpopulation than in DMSO controls). Conditions: 10 µM; 24 h; SM minimal medium; subpopulation (auxotrophy): M.
Outline: as §1

Compound	z-score of subpopulation abundance
C#CCN[C@@H]1CCc2ccccc21 [Rasagiline Mesylate]	0.65
OCc1ccccc1O[C@@H]1O[C@H](CO)[C@@H](O)[C@H](O)[C@H]1O [Salicin]	-0.14
CCCCCOc1ccc(-c2ccc(-c3ccc(C(=O)N[C@H]4C[C@@H](O)[C@@H](O)NC(=O)[C@@H]5[C@@H](O)[C@@H](C)CN5C(=O)[C@H]([C@@H](C)O)NC(=O)[C@H]([C@H](O)[C@@H](O)c5ccc(O)cc5)NC(=O)[C@@H]5C[C@@H](O)CN5C(=O)[C@H]([C@@H](C)O)NC4=O)cc3)cc2)cc1	-11.7
COc1cc2c(cc1OC)[C@@H]1Cc3ccc(OC)c(OC)c3CN1CC2 [Rotundine]	0.07
C[C@H](NCc1ccc(OCc2cccc(F)c2)cc1)C(N)=O [Safinamide]	0.59
CC1(C)S[C@@H]2[C@H](NC(=O)COc3ccccc3)C(=O)N2[C@H]1C(=O)O [Penicillin V potassium salt]	0.91
